Many of the other results were omitted from the sample, so hits are more common in it than they were.
HT1080 IDH1KD tx: HT-1080 IDH1 knockdown cell toxicity (counter line). HT-1080 IDH1 knockdown viability, ATP luminescence, 48 h. hit rate 2% among 360,000. Potency, µM (doses to about 46.1 µM), without a hit: at the top dose activity, negative = toxicity, hits mostly cytotoxic;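 note: potency is the fitted concentration of half-maximal effect; 0% = DMSO wells and -100% = cell-free medium wells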
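IDH1KD HT-1080 cells, 750/well, RPMI + 5% FBS; compound pinned after 2 h settling; 48 h, 37 °C; CellTiter-Glo luminescence; % activity normalised to DMSO and no-cell wells; curves fitted, classed by r2 and efficacy.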
ALOX12 inh: ALOX12 (human) lipoxygenase inhibition; purified 12hLO, xylenol orange hydroperoxide absorbance; hit rate 1.1% among 580,000; Potency, µM (highest dose often 108 µM), inactives show top-dose activity change, negative = inhibition, actives largely listed as inhibitors; note: potency is the fitted concentration of half-maximal effect
Target sequence (P18054 whole entry, looked up): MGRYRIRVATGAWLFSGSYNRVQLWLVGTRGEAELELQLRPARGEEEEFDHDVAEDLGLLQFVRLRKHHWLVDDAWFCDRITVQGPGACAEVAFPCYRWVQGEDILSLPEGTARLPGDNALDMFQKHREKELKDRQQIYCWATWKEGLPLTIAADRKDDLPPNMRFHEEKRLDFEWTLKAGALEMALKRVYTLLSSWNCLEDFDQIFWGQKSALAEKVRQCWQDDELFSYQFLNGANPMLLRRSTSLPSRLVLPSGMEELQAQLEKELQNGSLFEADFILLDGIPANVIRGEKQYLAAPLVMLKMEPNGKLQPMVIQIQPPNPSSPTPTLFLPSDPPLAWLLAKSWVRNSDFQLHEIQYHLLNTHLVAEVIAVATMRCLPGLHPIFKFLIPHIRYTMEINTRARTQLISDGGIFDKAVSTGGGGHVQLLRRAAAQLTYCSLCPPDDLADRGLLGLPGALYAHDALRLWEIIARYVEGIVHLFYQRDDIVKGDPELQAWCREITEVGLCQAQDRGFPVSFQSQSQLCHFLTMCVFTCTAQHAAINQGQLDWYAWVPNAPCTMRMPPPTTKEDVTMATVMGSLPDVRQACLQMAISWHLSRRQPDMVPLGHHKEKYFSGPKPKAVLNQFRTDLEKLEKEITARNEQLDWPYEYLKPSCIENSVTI
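Purified human 12hLO at 150 nM in 25 mM Hepes, 0.01% Triton X-100, pH 7.0, preincubated 15 min at room temperature with compound. Reaction started with 40 uM arachidonic acid, 30 min at room temperature. Hydroperoxide measured by Fe-xylenol orange, 573/405 nm absorbance ratio.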
DT40 TDP1 no CPT: qHTS for Inhibitors of human tyrosyl-DNA phosphodiesterase 1 (TDP1): qHTS in cells in absence of CPT; DT40 Tdp1-/- hTDP1 cells, no CPT, ATP luminescence, 48 h; Potency, µM (doses to about 46.2 µM), inactives show at the top dose activity change, negative = growth inhibition, most hits filed as inhibitors; hit rate 15% among 420,000; note: potency is the fitted concentration of half-maximal effect; nearly all actives have a fitted effect of over 55% in size
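Chicken DT40 Tdp1-/- cells stably complemented with human TDP1 were seeded at 400 cells/well with DMSO in place of 20 nM camptothecin. After compound pinning, cells grew at least 48 hr at 37 °C; viability read by CellTiter-Glo luminescence.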
IL1B secr inh: blocks inflammasome-driven IL-1 beta release; THP-1 LPS/ATP IL-1B secretion, AlphaLISA, 16 h; active compounds read low; activity change, % at 57.5 µM; hit rate 4.7% among 360,000; AID 743279; in the data active = activity change below about -50%; inconclusive = mostly about -30% to -49%
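Secreted IL-1B measured by AlphaLISA bead assay after 16 h compound exposure of THP-1 cells; compounds (final up to 57.5 uM) added 1 h before LPS (250 ng/mL) and ATP (1.25 mM) stimulation; lower signal means less secretion.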
HT1080-NT tox: kills 2HG-producing HT-1080-NT fibrosarcoma cells | HT-1080-NT fibrosarcoma viability, CellTiter-Glo ATP luminescence, 48 h | Potency, µM (highest dose often 46.1 µM), inactives show at the top dose activity, negative = less viability, hits mostly cytotoxic | hit rate 1.6% among 360,000 | AID 686970;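 note: NT is the 2HG producing partner of a matched IDH1 knockdown line; potency is the fitted concentration of half-maximal effect; 0% = DMSO-treated cells and -100% = media-only wells without cells; nearly all actives have a fitted effect of over 55% in size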
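A 48-hour cytotoxicity screen used HT-1080-NT cells plated 2 hours before compound delivery. ATP-based CellTiter-Glo luminescence measured viability, normalized to DMSO and no-cell controls.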
DT40 TDP1 CPT: DT40-hTDP1 cell growth loss with CPT; chicken DT40 Tdp1-/-;hTDP1 cells + 20 nM CPT, ATP luminescence, 48 h; Potency, µM (series often up to 46.2 µM), for inactives: top-dose activity change, negative = growth inhibition, actives largely listed as inhibitors; hit rate 12% among 420,000; AID 686979; note: potency is the fitted concentration of half-maximal effect; nearly all actives have a fitted effect of over 55% in size
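Cell growth measured by CellTiter-Glo luminescence after a minimum 48 h, 37 C compound exposure with 20 nM CPT in Tdp1-knockout DT40 cells stably expressing hTDP1, seeded 400/well; qHTS titration format.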
Numbers without * were called inactive; ? = inconclusive; nt = no result given; [ ] = remark or other dose. Unless noted, calls come from the whole dose curve; as a rule, active = well fitted curve in the direction sought with a large enough effect; inconclusive = small, poorly fitted or top-dose-only effect, or another doubt; inactive = no such curve, though single readings can be large; an effect the other way counts as inactive or inconclusive. Unless noted, % is set by controls: 0 for no effect and ±100 for the full control effect.

SMILES | HT1080 IDH1KD tx | ALOX12 inh | DT40 TDP1 no CPT | IL1B secr inh | HT1080-NT tox | DT40 TDP1 CPT
COc1cccc(CN(C)C(=O)c2cccc(S(=O)(=O)N3CCN(c4ccccc4)CC3)c2)c1 | -21% | -4% | 7.3µM* | -14 | -14% | 12µM*
NC1(c2ccccc2)CCC1 | nt | 0% | nt | nt | nt | nt
CN1CN(c2ccccc2)C2(CCN(CCCSc3ccccc3NC(=O)/C=C/c3ccccc3)CC2)C1=O | ? | ? | ? | -71* | ? | ?
O=c1[nH]c2ccccc2n1C1CCN(C(c2cccs2)c2nnnn2-c2ccc3c(c2)OCCO3)CC1 (stereo not drawn) | 3.3µM* | 4% | 2.3µM* | 18 | ? | 2.9µM*
CCCCn1c(=O)c(C(=O)Nc2ccsc2C(=O)OC)c(O)c2ccccc21 | -9% | 9% | 5.2µM* | 22 | 1% | 21µM*
CCC1c2cccn2-c2ccccc2CN1C(=O)Nc1ccc(F)cc1F (stereo not drawn) | nt | -11% | nt | nt | nt | nt
Cn1cccc1/C=C1\C(=O)NC(=O)N(Cc2ccccc2)C1=O | ? | -29% | 2.1µM* | 39 | ? | 5.8µM*
O=C(Nc1ccccc1)C1=C[C@H](c2ccccc2)C[C@H](OCCCCO)O1 | -21% | -13% | ? | -19 | -16% | 16µM*
C=CCc1cccc(C=Nc2c[nH]c(=O)[nH]c2=O)c1O | 9% | 5% | -6% | 12 | 8% | 18µM*
CN1C(=O)/C(=C\c2ccc(Br)s2)C(=O)NC1=S | -12% | ? | 16µM* | -99* | -16% | ?
O=C(Nc1ccccc1OC(=O)N1CCOCC1)N1CCOCC1 | 13% | -21% | 2% | -10 | 15% | 2%
Cc1cc(N(CCCl)CCCl)ccc1C=Cc1ccncn1 | ? | 5% | 4.6µM* | -15 | -5% | 2.6µM*
CCOC(=O)c1cccc(NC2c3ccccc3C(=O)N2Cc2ccco2)c1 (stereo not drawn) | -11% | 4% | 6.5µM* | 0 | -12% | 12µM*
CCCN[C@@H]1CCc2c(OC)cccc2[C@@H]1C | nt | 5% | -22% | nt | nt | 13%
Cc1nn(-c2cccc(Cl)c2)c2c1C(c1ccsc1)SCC(=O)N2 (stereo not drawn) | nt | -30% | nt | nt | nt | nt
O=C1OCC2(CCN(Cc3cccc(Cl)c3)C2)N1c1ccncc1 (stereo not drawn) | nt | 14%[176 µM] | nt | nt | nt | nt
O=C(NCc1ccco1)[C@H]1CN2CC[C@H]1C[C@@H]2Cn1cc(CCO)nn1 | nt | 2%[176 µM] | nt | nt | nt | nt
COc1ccc2c(C)c(CCC(=O)N3C[C@H]4C[C@@H](C3)c3cccc(=O)n3C4)c(=O)oc2c1 | 1% | -6% | -22% | -3 | 1% | -2%
O=C(Nc1cccc(Cl)c1)OC1CN2CCC1CC2 (stereo not drawn) | 0% | ? | 5.2µM* | ? | -1% | 5.2µM*
COc1cc(/C=C2\C(=O)NC(=O)N(c3ccccc3)C2=O)cc(OC)c1OC | 12% | ? | -3% | 25 | 10% | -4%
O=C(Nc1ccccc1Cl)OC1CN2CCC1CC2 (stereo not drawn) | -16% | ? | ? | -24 | -12% | -15%
C=C(C)[C@@H]1CC[C@]2(C(=O)O)CC[C@]3(C)C(CCC4[C@@]5(C)CC[C@H](O)C(C)(C)C5CC[C@]43C)C12 (stereo partly drawn) | ? | 9% | 7.3µM* | 41 | ? | 6.5µM*
Cc1ncc2c(n1)C[C@@H]1CC[C@H]2N1C(=O)c1ccc(C(C)C)cc1 | nt | 30% | nt | nt | nt | nt
O=C(N[C@@H](COc1ccc2[nH]c(=O)[nH]c2c1)c1ccccc1)c1cccn(Cc2ccc(F)c(F)c2)c1=O | nt | 2%[57.4 µM] | nt | nt | nt | nt
NC(=O)c1ccc(N)nc1 | 4.6µM* | 28% | 4.1µM* | 8 | 2.6µM* | 5.8µM*
c1ccc2c(CNC3CCCCCC3)c[nH]c2c1 | 20µM* | -9% | 7.3µM* | -70* | ? | 3.3µM*
O=C(c1ccc2c(c1)OCO2)C1CCCN(Cc2ccc(F)c(F)c2)C1 (stereo not drawn) | -11% | 0% | -24% | 0 | -4% | -19%
CC(C)NC(=O)NC[C@H]1C[C@@H]2CCN1C[C@@H]2CN1CCN(C)CC1 | nt | 4%[176 µM] | nt | nt | nt | nt

From PubChem BioAssay
